# High-throughput results (PubChem)
# PNC inhibitor: inhibitors of perinucleolar compartment assembly; PC3M PTB-GFP, PNC prevalence imaging, 16 h; hits give low values; activity change (PNC), negative = inhibition, % at 10 µM; 3.1% of 140,000 active; AID 2417;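 active = readout at or below -70, meaning at least 70% loss of cells showing the perinucleolar compartment, a nuclear body marking cancer cells; inconclusive = readout between -30 and a set limit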;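 note: plate controls were DMSO wells for no effect and camptothecin positive control wells for full effect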
#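 PC3M cells stably expressing PTB-GFP, 750–1000 cells/well, treated 16 h at 37 °C with compound (23 nl of library stock), in duplicate. After paraformaldehyde fixation and Hoechst stain, imaged at 20x; PNC prevalence scored by image analysis.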
# ALDH1A1 inh: blocks purified human ALDH1A1 activity; 7.3% of 220,000 active; AID 1030; Purified ALDH1A1, NADH fluorescence, propionaldehyde substrate; Potency, µM (top dose mostly 75.3 µM), for inactives: top-dose activity, negative = inhibition, most hits filed as inhibitors; P00352; active = well fitted inhibition curve with a large enough effect, not every such curve was filed as active; inconclusive = small, poorly fitted or top-dose-only effect, or another doubt; inactive = no such curve, though single readings can be large or run the other way;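 note: potency is the fitted concentration of half-maximal effect; plate controls were no enzyme wells and a reference inhibitor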
# HPGD inh: HPGD (human) dehydrogenase inhibition | P15428 | purified HPGD, NADH fluorescence kinetic, PGE2 substrate | Potency, µM, for inactives: at the highest dose activity change, negative = inhibition, usual class: inhibitors | 4.3% of 150,000 active; active = well fitted inhibition curve with a large enough effect, not every such curve was filed as active; inconclusive = small, poorly fitted or top-dose-only effect, or another doubt; inactive = no such curve, though single readings can be large or run the other way; note: potency is the fitted concentration of half-maximal effect
# Target sequence (P15428 whole entry, looked up): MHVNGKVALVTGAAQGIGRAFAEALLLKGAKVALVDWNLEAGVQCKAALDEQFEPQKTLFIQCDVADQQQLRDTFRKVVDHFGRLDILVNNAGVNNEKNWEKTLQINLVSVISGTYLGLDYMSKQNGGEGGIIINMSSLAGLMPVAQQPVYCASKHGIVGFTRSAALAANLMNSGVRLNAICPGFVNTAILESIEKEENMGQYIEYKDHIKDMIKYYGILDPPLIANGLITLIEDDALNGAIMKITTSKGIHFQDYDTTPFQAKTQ
#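 20 nM HPGD preincubated 15 min at room temperature with compound in 50 mM Tris-HCl pH 8, 0.01% Tween 20. Started with 1 mM NAD+ and 30 uM prostaglandin E2; NADH fluorescence (360/450 nm) read 5 times over 30-s intervals, last minus first.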
# GLA spleen mod: inhibitors or activators of human alpha-galactosidase in spleen homogenate. Potency, µM (highest dose often 80 µM), for the others: at the top dose activity change, negative = inhibition, usual class: inhibitors. P06280. 0.008% of 240,000 active. human spleen homogenate, 4MU-alpha-Gal fluorescence, 40 min;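 note: potency is the fitted concentration of half-maximal effect; 0% = enzyme with vehicle and -100% = no enzyme basal signal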
#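 Human spleen homogenate (1 ug) was the enzyme source, with 4-methylumbelliferyl-alpha-D-galactopyranoside (1 mM final) in pH 5.0 citrate buffer with 0.01% Tween-20. Compounds were titrated; after 40 min at 37C, NaOH/glycine stop, 4-MU fluorescence read; AC50 from Hill fits.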
# GLA inh pH 4.5: blocks human alpha-galactosidase A at pH 4.5 | P06280 | purified enzyme, 4-MU-alpha-Gal fluorescence, pH 4.5 | activity change, negative = inhibition, % at 105 µM | 230,000 tested, under 10 active;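 note: 0% = full activity with enzyme and -100% = basal without enzyme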
# ALOX12 inhib: 12-hLO (ALOX12) enzyme inhibition | P18054 | purified 12-hLO, xylenol orange hydroperoxide absorbance | Potency, µM (doses to about 57.1 µM), for the others: at the highest dose activity change, negative = inhibition, most hits filed as inhibitors | 0.12% of 150,000 active | AID 1452; note: potency is the fitted concentration of half-maximal effect; nearly all actives have a fitted effect of over 55% in size
#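 Hydroperoxide output read as Fe(III)-xylenol orange absorbance, 573-to-405 nm ratio, after 30 min reaction with 40 uM arachidonic acid. Enzyme: 150 nM purified human 12hLO, 15 min compound preincubation; 25 mM Hepes pH 7.0, room temperature.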
# The depositor's hits bear a star; ? = inconclusive; nt = no result given; [ ] = remark or other dose. In the library only some 10% were active in any assay of this set; here they are far more common. Unless noted, calls come from the whole dose curve; as a rule, active = well fitted curve in the direction sought with a large enough effect; inconclusive = small, poorly fitted or top-dose-only effect, or another doubt; inactive = no such curve, though single readings can be large; an effect the other way counts as inactive or inconclusive. Unless noted, % is set by controls: 0 for no effect and ±100 for the full control effect.
SMILES,PNC inhibitor,ALDH1A1 inh,HPGD inh,GLA spleen mod,GLA inh pH 4.5,ALOX12 inhib
Cc1cc([N+](=O)[O-])cnc1N1CCOCC1,-114*,-3%,-3%,-9%,1,-2%
Cc1cc2ccccc2c(=O)n1CC(=O)NCCC1=CCCCC1,nt,25µM*,nt,2%,0,nt
CCCOC(=S)Nc1ccccc1,-1,12%,22µM*,-9%,1,5%
COc1ccc(CCNC(=O)CCCOc2cccc(C)c2C)cc1OC,nt,nt,nt,9%,1,nt
Cc1ccc(S(=O)(=O)CCc2ccccn2)cc1,-12,7%,-15%,4%,-6,-3%
CC(C)(C)c1cc(CN2CCCCC2)cc(C(C)(C)C)c1O,-23,14µM*,-2%,9%,5,-28%
CCOC(=O)CSc1nnc(CNC(=O)c2ccc(S(=O)(=O)N3CCCC3)cc2)n1C,26,19µM*,-2%,3%,3,-3%
CSc1nnc2n(-c3ccccc3)c(=O)c3c4c(sc3n12)CCC4,15,-11%,-8%,7%,0,-6%
CC(C)c1csc(CN2CCC(N3CCC(C(=O)N4CCOCC4)CC3)CC2)n1,nt,3%,nt,-20%,9,nt
CCOC(=O)c1sc(N(Cc2ccccc2)C(=O)CSc2ncn[nH]2)nc1C,?,4.5µM*,-26%,1%,-9,-2%
Cc1csc2ncc(C(=O)Nc3ccc4c(c3)OCCO4)c(=O)n12,35,8.9µM*,99%,2%,10,-3%
O=C1COc2ccc(-c3csc(NCCc4ccccc4)n3)cc2N1,nt,?,nt,-5%,-14,nt
O=C(CSCc1ccco1)c1cccs1,17,?,16µM*,3%,4,-5%
O=C(c1cnccn1)N1CCC2(CC1)CCN(c1ncccn1)CC2,nt,-1%,-13%,-4%,nt,2%
Cc1ccc(S(=O)(=O)N2CCN(C(=O)CSc3nc(N)cc(=O)[nH]3)CC2)c(C)c1,nt,-2%,nt,1%,5,nt
CCOC(=O)c1c(NC(=O)c2ccccc2)sc2c1CCc1ccccc1-2,-13,?,?,-6%,9,-2%
COC(=O)N1CCC2(CCCN(C(=O)Nc3ccccc3)C2)CC1,nt,6%,-6%,4%,nt,6%
Cc1nc2ccccc2n1CCCOc1ccccc1,-105*,-7%,-4%,2%,-4,-4%
CC(NC(=O)c1cccs1)c1ccc2c(c1)OCO2 (stereo not given),?,9%,-20%,-2%,-2,2%
CCc1ccc(NC(=O)N(C2CCCCC2)C(C)c2cccnc2)cc1 (stereo not given),25,-3%,3%,5%,14,-1%
O=C(O)c1cccc(NC(=S)NCc2ccccc2)c1,nt,12%,nt,-7%,4,nt
COC1C(O)C(O)C(O)C(O)C1O (stereo not given),nt,-7%,-1%,8%,1,3%
CCOc1ccc(N2C(=O)CC(Sc3n[nH]c(-c4ccccc4)n3)C2=O)cc1 (stereo not given),nt,0.45µM*,nt,3%,-8,nt
CCC(C)CCCCNC1=NCCS1 (stereo not given),nt,2%,nt,-15%,3,nt
CC(CCc1ccccc1)NC(=O)/C=C/c1ccc(F)cc1 (stereo not given),nt,?,nt,-1%,-4,nt
COc1ccc(/C=N/NC(=O)C(=O)N2CCCC2)cc1OC,-4,2%,32µM*,2%,4,1%
O=C(CCCOc1ccc(Cl)cc1Cl)Nc1ccncc1,11,?,14µM*,3%,-14,-13%
O=C1OC(/C=C/c2ccc(Cl)cc2Cl)=NC/1=C\c1cccs1,-27,3.2µM*,-7%,-1%,0,-5%
COC(=O)C1CCN(c2cc(=O)n(-c3ccccc3Cl)c(=O)[nH]2)CC1,?,18µM*,-8%,-3%,4,-1%
